PTAP TSG101 blk = blocks PTAP/TSG101 interaction to inhibit HIV-1 budding; Q99816; Fluorescence polarization, FITC-PTAP peptide / Tsg101 binding; Potency, µM (highest dose often 115 µM), for inactives: at the top dose activity change, negative = inhibition, usual class: inhibitors; 340,000 tested, under 10 active; AID 493005; active = well fitted inhibition curve with a large enough effect in the main read-out, with a control signal flat, not every such curve was filed as active; inconclusive = small, poorly fitted or top-dose-only effect, or effect the other way, or a change in a side signal; inactive = no such curve, though single readings can be large or run the other way; also: % of control where 0% means no effect
Target sequence (Q99816 whole entry, looked up): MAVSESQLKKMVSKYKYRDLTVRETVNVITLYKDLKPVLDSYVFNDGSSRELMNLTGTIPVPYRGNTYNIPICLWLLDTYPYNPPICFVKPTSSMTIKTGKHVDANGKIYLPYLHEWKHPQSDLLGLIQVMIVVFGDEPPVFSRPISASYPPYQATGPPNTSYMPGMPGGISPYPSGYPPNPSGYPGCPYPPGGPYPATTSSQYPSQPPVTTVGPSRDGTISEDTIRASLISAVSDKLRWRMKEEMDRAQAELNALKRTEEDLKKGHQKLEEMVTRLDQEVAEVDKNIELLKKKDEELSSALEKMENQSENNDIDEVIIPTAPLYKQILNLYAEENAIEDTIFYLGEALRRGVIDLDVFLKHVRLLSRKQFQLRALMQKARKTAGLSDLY
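Compounds were pin-transferred onto Tsg101 binding domain (10 uM final) in HEPES pH 7.5 buffer, then FITC-PTAP peptide was added at 50 nM final. After 20 min at RT, polarization reported peptide displacement across a qHTS concentration series.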
MCF10A rerep = inducers of DNA re-replication in MCF 10A breast cells; Potency, µM (top dose mostly 46.1 µM), inactives show top-dose activity, positive = re-replication, hits mostly activators; hit rate 2.9% among 350,000; MCF 10A DNA re-replication, Hoechst nuclear intensity, 48 h; also: % of control where 0% means no effect; nearly all actives have a fitted effect of over 50% in size
PINK1 modulator = changes PINK1 expression; PINK1 immunofluorescence, high-content cytometry, 24 h; Potency, µM (top dose mostly 76.6 µM), for inactives: top-dose activation (PINK1 increase), most hits filed as activators; hit rate 0.2% among 410,000; active = well fitted activation curve with a large enough effect; inconclusive = small, poorly fitted or top-dose-only effect; cell line not stated here; also: % of control where 0% means no effect; nearly all actives have a fitted effect of over 65% in size
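Readout is PINK1 immunofluorescence, quantified alongside mitochondrial, cell and nuclear markers by laser-scanning microplate cytometry. Cells from a stable line were exposed to compound titrations (5 concentrations) for 24 hours, with CCCP controls.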
KB-3-1 tox = kills parental KB-3-1 adenocarcinoma cells. AID 1347075. Potency, µM (series often up to 46.1 µM), usual class: cytotoxic. hit rate 1.4% among 400,000. KB-3-1 viability, CellTiter-Glo ATP luminescence, 72 h; also: % is scaled to controls: 0 for no effect and ±100 for the full control effect; nearly all actives have a fitted effect of over 60% in size
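KB-3-1 parental drug-naive adenocarcinoma cells in DMEM/10% FBS, incubated 72 h at 37 C with pin-transferred compounds across a concentration series. Viability by CellTiter-Glo luminescence; concentration-response curves fitted after normalization.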
SW480 rereplic = induces DNA re-replication in SW480 colon adenocarcinoma cells; SW480 DNA re-replication, Hoechst DNA content imaging, 48 h; Potency, µM (highest dose often 46.1 µM), for the others: at the top dose re-replication activation, most hits filed as activators; hit rate 1.8% among 340,000; also: % of control where 0% means no effect; nearly all actives have a fitted effect of over 55% in size
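Readout is total intensity of Hoechst-stained nuclei, excited at 405 nm and collected at 500-530 nm. Compound treatment lasted 48 hr at 37 C in 5% CO2 before staining.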
KB-V1 MDR tox = KB-V1 MDR subline cytotoxicity. KB-V1 MDR cells viability, CellTiter-Glo, 72 h. Potency, µM (doses to about 46.1 µM), most hits filed as cytotoxic. hit rate 3.4% among 400,000. AID 1347076; also: % is scaled to controls: 0 for no effect and ±100 for the full control effect; nearly all actives have a fitted effect of over 60% in size
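Cells of the MDR subline KB-V1 are plated, dosed with compound at multiple concentrations, and incubated 72 h at 37 degrees C; CellTiter-Glo is then added and luminescence read after 10 min.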
Numbers without * were called inactive; i = inactive; ? = inconclusive; nt = not tested or not shown; ! = not confirmed by another sample; [ ] = dose if it differs, or a comment. A selection: hits, their analogues and other compounds. The true share with any hit is near 6.8%. Unless noted, calls follow the shape of the dose curve; as a rule, active = well fitted curve in the direction sought with a large enough effect; inconclusive = small, poorly fitted or top-dose-only effect, or another doubt; inactive = no such curve, though single readings can be large; an effect the other way counts as inactive or inconclusive. Potency is read from the fitted curve at half-maximal effect.

SMILES	PTAP TSG101 blk	MCF10A rerep	PINK1 modulator	KB-3-1 tox	SW480 rereplic	KB-V1 MDR tox
COC(=O)c1sccc1NC(=O)c1cccs1	2%	14%	4%	i	-13%	i
O=S(=O)(Nc1ccc(N=Nc2ccc(O)c3ccccc23)cc1)c1ccccc1	-3%	15%	?	i	-5%	i
Cc1ccc(C)c(Sc2ccc(NC(=O)CCl)cc2)c1	-1%	?	0%	21µM*	26%	?
CN1CCN(C2Cc3cc(Cl)ccc3Sc3cc(F)ccc32)CC1 (stereo not given)	-6%	?	-4%	18µM*	?	18µM*
Cn1c(=O)c2nc3ccccc3nc2n(C)c1=O	-3%	0.73µM*	2%	i	-55%	i
Cc1cc(O)c2c(C)c(CC(=O)NCc3ccccc3Cl)c(=O)oc2c1	nt	nt	5%	i	nt	i
CCc1ccc(NC(=O)C(C)OC(=O)c2ccc(NS(=O)(=O)c3ccc(C)c([N+](=O)[O-])c3)cc2)cc1 (stereo not given)	-2%	?	45µM*	23µM*	?	?
COc1ccc(-c2nc3c(=O)n(C)c(=O)nc-3n(C)n2)cc1	nt	nt	0%	0.65µM*	nt	4.6µM*
CN(CCO)C(=O)c1cn(C2CCCN(Cc3ccc4ccccc4c3)C2)nn1 (stereo not given)	nt	nt	0%	nt	nt	nt
CNC(=O)CN1C(=O)COc2ccc(S(=O)(=O)N3CCC(C)CC3)cc21	nt	nt	-1%	i	nt	?
CCOC(=O)c1ccc(N2C(=O)c3n[nH]c(C)c3C2c2ccccc2)cc1 (stereo not given)	-3%	29%	-2%[38.3 µM]	i	0%	13µM*
Cc1cc2nc(/C=C/c3cccnc3)[nH]c2cc1C	0%	?	7%	1.2µM*	?	0.26µM*
C/C(Cl)=C/Cn1c(=O)c2c(nc(Br)n2Cc2ccccc2)n(C)c1=O	-3%	-2%	5%	i	0%	i
Cc1cc2oc3cc(NCCC4CCCN4C)ccc3c(=O)c2cc1C (stereo not given)	1%	16µM*	-2%	i	?	i
Fc1ccc(Cn2cccc2C2=NC(c3ccccc3)CO2)cc1 (stereo not given)	0%	10%	-3%	i	-3%	i
CCCN1CCN(CCNC(=O)Nc2cc(Cl)c(OC)cc2OC)CC1	nt	nt	1%	i	nt	i
CC(C)C(=O)Nc1cccc(-c2cnc3ccccc3n2)c1	2%	-5%	-2%[38.3 µM]	i	4%	13µM*
CSc1ccc(/C=N/n2c(C3CCCCC3)n[nH]c2=S)cc1	-6%	16µM*	9%	i	?	i
COc1ccc(S(=O)(=O)N2CCc3ccccc3C2)cc1OC	-7%	9%	-2%[38.3 µM]	i	1%	i
COC(=O)c1ccc(Cn2nnc3sc4c(c3c2=O)CCC(C)C4)cc1 (stereo not given)	nt	nt	-1%	i	nt	i
N#C/C(=C/c1ccc(N2CCOCC2)o1)C(=O)NC1CCCCC1	?	?	3%	?	14%	i
CC(C)c1ccc(NC(=S)NCc2cccs2)cc1	0%	?	0%[38.3 µM]	i	?	23µM*
COCCNC(=O)/C(C#N)=C/c1cc(Br)c(O)c(OC)c1	11%	-4%	1%	i	3%	i
Oc1ccc(/C=N/Nc2nccnc2Cl)cc1	-1%	13%	1%	16µM*	1%	?
CCOc1ccc(CNC(=O)CCCn2c(=O)c3cccn3c3ccc(F)cc32)cc1	nt	nt	0%	nt	nt	nt
SMILES	PTAP TSG101 blk	MCF10A rerep	PINK1 modulator	KB-3-1 tox	SW480 rereplic	KB-V1 MDR tox
CC(C)CCNC(=O)c1ccc(Cn2c(SCC(=O)NC(C)C)nc3ccccc3c2=O)cc1	nt	nt	-4%	i	nt	i
Cc1ccc(N(CC(=O)NCCSc2nc3ccccc3s2)S(=O)(=O)c2ccccc2)c(C)c1	-4%	7%	-3%	?	18%	8.2µM*
CCOc1ccccc1NC(=S)NC1CCCCC1	-6%	19%	2%	i	4%	23µM*
Cc1ccc(OCCN2C(=O)C(=O)c3cc(C)ccc32)cc1	-4%	7.3µM*	5%	?	13µM*	?
CCCS(=O)(=O)N1CCN(Cc2ccc3c(c2)c2ccccc2n3CC)CC1	-1%	13µM*	-1%	i	?	i
Cn1cc(/C=N/n2cnc3scc(-c4ccc(Cl)cc4)c3c2=O)c2ccccc21	-1%	0.33µM*	0%	?	0.58µM*	?
COc1ccc(-n2cc(C(=O)NCCc3ccc(C)cc3)c3ccccc3c2=O)cc1	nt	nt	-1%	nt	nt	nt
CCC(C)c1ccc(NC(=S)NCc2cccnc2)cc1 (stereo not given)	-2%	10%	-1%	?	-5%	18µM*
N#Cc1ccc(C#Cc2ccc3oc4ccccc4c(=O)c3c2)cc1	3%	19%	1%	i	-4%	?
Cc1ccc2c(=O)n3c(nc2c1)C(Cc1ccccc1)NC(=O)c1cc2ccccc2cc1-3 (stereo not given)	nt	nt	7%	12µM*	nt	?
COC(=O)c1sc(N2C(=O)c3oc4ccccc4c(=O)c3C2c2cccs2)nc1C (stereo not given)	-6%	?	13%	18µM*	4%	?
O=C(Nc1ccc2c(c1)OCO2)C1CCN(S(=O)(=O)c2cccs2)CC1	-5%	18%	?	i	7%	i
COc1ccc(Nc2cc(C(=O)NCc3ccccc3OC)c3ccccc3n2)cc1	nt	nt	8%	i	nt	i
O=C(Cc1ccccc1)NNC(=S)Nc1ccc(Cl)cc1	2%	1%	3%	i	0.52µM*	i
N#Cc1ccc(C(=O)Nc2ccn(-c3ccccc3)n2)cc1	4%	13%	-1%	i	-10%	i
O=C(/C=C\c1ccc(-c2ccccc2)o1)c1ccccc1	11%	23µM*	13%	i	18%	i

Screens from PubChem BioAssay.
